Source: PubChem BioAssay (National Center for Advancing Translational Sciences (NCATS))
Most compounds without a hit are left out; they make up all but 19% or so of the library.
SW480 rerep: A quantitative high throughput screen for small molecules that induce DNA re-replication in SW480 colon adenocarcinoma cells; Potency, µM (top dose mostly 46.1 µM), for the others: top-dose re-replication activation, usual class: activators; 1.8% of 340,000 active; AID 624297, 2012; SW480 DNA re-replication, Hoechst DNA content imaging, 48 h; also: potency is read from the fitted curve at half-maximal effect; % of control where 0% means no effect; nearly all actives have a fitted effect of over 55% in size
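Treated cells incubate 48 hr (37 C, 5% CO2), are stained 40 min with Hoechst, and nuclear fluorescence is enumerated; a rise in nuclei with high DNA signal marks re-replication.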
TDP1 cell CPT: qHTS for Inhibitors of human tyrosyl-DNA phosphodiesterase 1 (TDP1): qHTS in cells in presence of CPT; chicken DT40 Tdp1-/-;hTDP1 cells + 20 nM CPT, ATP luminescence, 48 h; Potency, µM (top dose mostly 46.2 µM), for the others: at the highest dose activity change, negative = growth inhibition, most hits filed as inhibitors; 12% of 420,000 active; AID 686979, 2013; also: potency is read from the fitted curve at half-maximal effect; % is scaled to controls: 0 for no effect and ±100 for the full control effect; nearly all actives have a fitted effect of over 55% in size
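Chicken DT40 Tdp1-/- cells complemented with human TDP1, 400 cells/well, exposed to compounds plus 20 nM camptothecin for at least 48 h at 37 C; viability read as ATP content by CellTiter-Glo luminescence.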
IL-1B inflam inh: qHTS for Inhibitors of Inflammasome Signaling: IL-1-beta AlphaLISA Primary Screen; THP-1 LPS/ATP IL-1B secretion, AlphaLISA, 16 h; stronger effect = lower value; AID 743279, 2014; 4.7% of 360,000 active; activity change, % at 57.5 µM; in the data active = activity change below about -50%; inconclusive = mostly about -30% to -49%; also: % is scaled to controls: 0 for no effect and ±100 for the full control effect
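Secreted IL-1B measured by AlphaLISA bead assay after 16 h compound exposure of THP-1 cells; compounds (final up to 57.5 uM) added 1 h before LPS (250 ng/mL) and ATP (1.25 mM) stimulation; lower signal means less secretion.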
Chronic BCR inh: qHTS Assay to Find Inhibitors of Chronic Active B-Cell Receptor Signaling; AID 493014, 2011; 0.05% of 340,000 active; ABC-DLBCL IkBa-CBG/CBR reporter, luminescence ratio, 4 h; Potency, µM (highest dose often 46.1 µM), without a hit: at the top dose activity change, negative = inhibition, hits mostly inhibitors; active = well fitted inhibition curve with a large enough effect in the signal ratio, with a control signal flat, not every such curve was filed as active; inconclusive = small, poorly fitted or top-dose-only effect, or effect the other way, or a change in a side signal; the % refers to the signal ratio;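 also: potency is read from the fitted curve at half-maximal effect; plate controls were basal doxycycline-induced cells for no effect and cells given 10 µM MG132 for full effect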
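Doxycycline induced both beetle luciferases in TMD8 lymphoma cells; IKK-driven degradation limits the IkappaBalpha-fused green signal, while red luminescence normalises for cell number and nonspecific effects. Compounds tested up to 46 uM, 4 hrs.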
MCF10A rerep: A quantitative high throughput screen for small molecules that induce DNA re-replication in MCF 10a normal breast cells. MCF 10A DNA re-replication, Hoechst nuclear intensity, 48 h. Potency, µM (highest dose often 46.1 µM), for the others: top-dose activity, positive = re-replication, actives largely listed as activators. 2.9% of 350,000 active. AID 624296, 2012; also: potency is read from the fitted curve at half-maximal effect; % of control where 0% means no effect; nearly all actives have a fitted effect of over 50% in size
TDP1 cell noCPT: qHTS for Inhibitors of human tyrosyl-DNA phosphodiesterase 1 (TDP1): qHTS in cells in absence of CPT. Potency, µM (top dose mostly 46.2 µM), inactives show top-dose activity change, negative = growth inhibition, actives largely listed as inhibitors. DT40 Tdp1-/- hTDP1 cells, no CPT, ATP luminescence, 48 h. 15% of 420,000 active; also: potency is read from the fitted curve at half-maximal effect; % is scaled to controls: 0 for no effect and ±100 for the full control effect; nearly all actives have a fitted effect of over 55% in size
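Chicken DT40 Tdp1-/- cells stably complemented with human TDP1 were seeded at 400 cells/well with DMSO in place of 20 nM camptothecin. After compound pinning, cells grew at least 48 hr at 37 °C; viability read by CellTiter-Glo luminescence.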
* hit, by the source's call; ? = inconclusive; . = no result given; [ ] = another dose, or the depositor's remark. Unless noted, calls follow the shape of the dose curve; as a rule, active = well fitted curve in the direction sought with a large enough effect; inconclusive = small, poorly fitted or top-dose-only effect, or another doubt; inactive = no such curve, though single readings can be large; an effect the other way counts as inactive or inconclusive.

SMILES	SW480 rerep	TDP1 cell CPT	IL-1B inflam inh	Chronic BCR inh	MCF10A rerep	TDP1 cell noCPT
Cc1ccc(C2=NN(CC(=O)NC(C)c3ccccc3)C(=O)CC2)cc1 (stereo not given)	.	-8%	.	-17%	.	-4%
COc1ccc(CNn2c(-c3ccccc3F)nc3ccccc3c2=O)cc1OC	-10%	?	0	-23%	-17%	18µM*
O=C(CSc1nnc(-c2ccccc2F)o1)N1CCNC1=O	15%	-22%	?	?	0%	9%
N#Cc1nc(N2CCCC2)nc(N2CCCC2)n1	-1%	13µM*	-92*	?	?	14µM*
Cc1cccc(NC(=O)CN2C(=O)c3cccc4cccc2c34)c1C	.	0%	.	.	.	-14%
CCC(CC)c1nnc(NC(=O)c2cc(-c3ccccc3)nc3ccccc23)s1	-14%	7%	1	-1%	-64%	-5%
COc1cc(OC)cc(C(=O)N[C@H](C(=O)NC2=NCCS2)C(C)C)c1	-1%	-29%	4	0%	-1%	0%
COc1ccc(/C=C(/NC(=O)c2ccco2)C(=O)N2CCCC2=O)cc1	18%	37%	-15	0%	0%	3%
Cc1cccc(C[C@H](C(=O)O)N2C(=O)c3ccc(C(=O)O)cc3C2=O)c1	.	.	.	-9%	.	.
CCc1ccc(O)c(CNCCNCc2cc(CC)ccc2O)c1	1%	23µM*	52	?	-5%	16µM*
O=C1N/C(=N\N=C\c2cccnc2)SC1Cc1ccc(SC(F)F)cc1 (stereo not given)	25%	2.9µM*	107	3%	?	3.7µM*
CC1(C(=O)NS(=O)(=O)c2ccc(Cl)cc2)CCN1C(=O)C1(c2ccc(Cl)cc2)CCC1 (stereo not given)	.	21µM*	26	.	.	?
O=C(c1ccc(CN2CCc3ccccc3C2)cc1)N1CCN(c2ccccc2)CC1	-7%	13µM*	18	1%	17%	?
COc1cc(N(C)C)c(OC)cc1C=O	.	16µM*	.	.	.	11µM*
CN(CC(=O)Nc1ccc(Cl)cc1)C(=O)c1cccc(S(=O)(=O)NCc2ccccc2)c1	3%	?	-10	-3%	15%	?
Cc1nc(NC(=O)COC(=O)c2cccs2)c(Cl)cc1Cl	-4%	-10%	5	7%	4%	-3%
C/C=C/C=N/Nc1nc(-c2ccc([N+](=O)[O-])cc2)cs1	2%	?	-25	9%	0%	23µM*
Nc1cccc(-c2cn3ccsc3n2)c1	.	5%	.	.	.	-13%
CC(C)NC(=O)c1cc(C2CCCCN2S(=O)(=O)c2ccccc2)on1 (stereo not given)	.	-26%	5	.	.	-26%
Cc1ncc(CO)c(/C=N/NC(=O)c2ccc(O)cc2)c1O	.	1%	0	?	-4%	-8%
CCCOc1cc(NCc2ccccc2)c2ncn(C(C)C)c2c1	-8%[9.22 µM]	?	?	3%	?	?
O=C(COc1ccc(Cl)cc1)Nc1nnc(S(=O)(=O)N2CCc3ccccc32)s1	.	?	.	.	.	18µM*
CCC(=O)C1=C(c2ccc(OC)c(OC)c2)N(C(=O)CC)n2c(nnc2-c2ccc(C)cc2)S1	.	-3%	.	4%	.	-25%
COc1ccccc1/C=N/NC(=O)CC(=O)NCCc1ccccc1	-8%	4%	.	.	0%	-11%
C#CCOCCOCCOCCNc1nc(N2CCN(C(=O)CCCCCCCCCCNC(=O)[C@H]([C@@H](C)CC)n3cc(CCCCCN)nn3)CC2)nc(N2CCN(C(=O)CCCCCCCCCCNC(=O)[C@@H]([C@H](C)O)n3cc(C)nn3)CC2)n1	?	16µM*	-68*	?	?	?
SMILES	SW480 rerep	TDP1 cell CPT	IL-1B inflam inh	Chronic BCR inh	MCF10A rerep	TDP1 cell noCPT
CCc1ccccc1NC(=O)CN1CCN(CC(=O)Nc2ccc3c(c2)OC2(CCCCC2)O3)CC1	8.2µM*	18µM*	-15	.	6.5µM*	4.1µM*
CC(=O)c1ccc(OCC(=O)Nc2cccc(S(=O)(=O)N3CCCC3)c2)cc1	-5%	8.2µM*	-5	-5%	4%	9.2µM*
Clc1ccc(N2CCN(/N=C/c3ccncc3)CC2)cc1	2%	23µM*	?	?	19%	?
CC(C)Oc1ccc(C(=O)NCc2cccs2)cc1	1%	?	-19	-50%	13%	?
CCCN(C(=O)c1c(C)oc2ncnc(N3CCOCC3)c12)c1ccc(Cl)c(Cl)c1	.	-1%	.	.	.	0%
O=C(CCCCCN1C(=O)[C@@H]2Cc3ccccc3CN2C1=O)Nc1ccccc1F	-5%	?	18	?	0%	?
O=C(O)c1cccnc1SC1CC(=O)N(Cc2ccccc2)C1=O (stereo not given)	-1%	15µM*	2	1%	1%[9.22 µM]	21µM*
CCOC(=O)c1cc(C)n(CC2CCC(C(=O)Nc3ccc(C(C)=O)cc3)CC2)c1C (stereo not given)	.	12µM*	.	.	.	10µM*
COCc1ccc(-c2c(-c3ccsc3)oc(=O)c3cc(OC)c(OC)cc23)cc1	1%	?	8	-2%	3.7µM*	21µM*
Cc1ccc2[nH]c(=O)cc(C(=O)OC(C)C)c2c1	-8%	13%	4	11%	0%	?
CCOc1cc(-c2cc(-c3ccccc3)nc(N)c2C#N)ccc1O	?	23µM*	?	-22%	?	?
Cc1cccn2c(=O)c3cc(C(=O)NC4CCCC4)c(=N)n(CCc4ccccc4)c3nc12	4.6µM*	2.9µM*	28	3%	2.6µM*	3.7µM*
Cc1cc2c(N=O)c(NO)ccc2[nH]1	4.1µM*	7.3µM*	-2	?	?	6.5µM*
OC(CNCC(c1ccc(Cl)cc1Cl)c1c[nH]c2ccccc12)c1ccccc1 (stereo not given)	9%	?	-103*	?	?	13µM*
C=CCNC(=O)/C(C#N)=C/c1c(N2CC(C)OC(C)C2)nc2ccccn2c1=O (stereo not given)	16µM*	1%	0	?	?	-16%
